CYP2C19 act: activators of human cytochrome P450 2C19. 96,000 tested, under 10 active. activation factor at 5 µM. AID 1025. recombinant CYP2C19, luciferin-H EGE luminescence; stronger effect = higher value; 0 = fully inhibited enzyme, 1 = untreated enzyme. P33261;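 active = activation factor of at least 2 at 5 µM in the primary screen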;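 note: 0 = wells with 2.5 mM tranylcypromine and 1 = vehicle-only wells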
CYP2C9 act: activators of human CYP2C9; hit rate 1.4% among 96,000; P11712; activation factor at 5 µM; recombinant CYP2C9, luciferin-H conversion, luminescence; stronger effect = higher value; factor 1 = untreated enzyme, 0 = blocked;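 active = activation factor of 2 or more for CYP2C9 at a 5 µM dose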;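 note: 0 = sulfaphenazole-blocked wells and 1 = vehicle-only wells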
Target sequence (P11712 whole entry, looked up): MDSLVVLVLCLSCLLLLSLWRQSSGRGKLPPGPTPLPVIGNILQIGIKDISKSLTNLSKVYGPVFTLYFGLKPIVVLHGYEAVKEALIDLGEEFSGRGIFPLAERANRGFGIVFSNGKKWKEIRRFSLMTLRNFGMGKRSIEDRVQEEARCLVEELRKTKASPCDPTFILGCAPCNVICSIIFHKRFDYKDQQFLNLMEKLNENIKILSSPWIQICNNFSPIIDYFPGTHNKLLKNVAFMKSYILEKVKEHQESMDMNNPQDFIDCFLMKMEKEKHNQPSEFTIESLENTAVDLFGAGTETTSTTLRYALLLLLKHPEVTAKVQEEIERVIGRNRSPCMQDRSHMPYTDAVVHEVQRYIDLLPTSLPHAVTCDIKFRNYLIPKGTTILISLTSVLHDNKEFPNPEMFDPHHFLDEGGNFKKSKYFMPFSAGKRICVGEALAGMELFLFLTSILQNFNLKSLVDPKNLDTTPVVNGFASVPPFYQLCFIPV
CYP2C9 inhib: inhibitors of human CYP2C9; P11712; CYP2C9 Supersomes, luciferin-H conversion, luminescence; inhibition, % at 5 µM; hit rate 20% among 96,000;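 active = blocking of liver enzyme CYP2C9 beyond about 50% at 5 µM, limit read from the data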
PostGolgi ctrl: growth of the yeast control strain, post-Golgi counter-screen; efflux-deficient yeast background strain, growth absorbance A615, 16 h; inhibition, % at 10 µM; hit rate 5% among 98,000; AID 738
CYP2C19 inh: inhibitors of human CYP2C19; CYP2C19 Supersomes, luciferin-H EGE luminescence, 30 min; inhibition, % at 5 µM; hit rate 21% among 96,000;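 active = CYP2C19 inhibition above a set limit at 5 µM in the primary screen, cut at about 50% in these data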;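 note: plate controls were negative control wells for no effect and 2.5 mM tranylcypromine positive control for full effect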
PostGolgi yeast: growth inhibition of a yeast mutant, post-Golgi transport screen; post-Golgi transport phenotypic cell assay; inhibition, % at 10 µM; hit rate 0.9% among 98,000; AID 739;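 note: yeast cells grown in 1536-well plates; yeast grown about 18 h at 30C before absorbance read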
* hit, by the source's call; · = no result shown. In the library only some 32% were active in any assay of this set; here they are far more common. Cut-off read from the data, not from the text of the source, unless noted: active = inhibition above about 30%; inactive = the rest.

SMILES	CYP2C19 act	CYP2C9 act	CYP2C9 inhib	PostGolgi ctrl	CYP2C19 inh	PostGolgi yeast
Cc1ccc(NC(=O)OCc2cn(-c3ccc(Cl)cc3)nn2)cc1	0.8	0.6	44.4	3.6	24.3	7.6
CCC(=O)Nc1nc(C)cc(SCC(=O)OC)n1	0.8	0.6	43.0	2.0	18.8	1.4
CN(C)C=Nc1ncc2c([nH]c3ccccc32)c1C#N	0.4	0.5	49.6	3.8	63.1*	-2.4
CSc1nsc(SCCN2C(=O)c3ccccc3C2=O)n1	0.2	0.5	52.3*	14.1	80.4*	4.2
COC(=O)c1ccsc1NC(=O)CSc1nnnn1-c1ccccc1SC	0.9	2*	-98.4	15.6	5.9	0.0
Cc1ccc(S(=O)(=O)N2CCCC(NC(=O)N3CCN(c4ccccc4)CC3)C2)cc1 (configuration not stated)	0.3	0.7	32.5	2.1	74.2*	-6.0
CCOc1cc(/C=N/NC(=O)COc2ccc(Cl)cc2)ccc1OS(=O)(=O)c1ccccc1	0.2	0.6	36.9	16.6	81.7*	-0.5
O=C(CN1CCN(c2ccccc2)CC1)Nc1nccs1	0.3	0.1	90.0*	0.0	69.5*	-8.6
O=C(N1CCCC1)n1c(Cc2ccccc2)nc2ccccc21	0.8	1.1	-11.4	4.0	18.5	0.8
Cc1cc(C)nc(-n2nc(C)cc2NC(=O)c2cccc(S(=O)(=O)N(C)C)c2)n1	1	1	-3.9	·	-1.6	·
COc1ccccc1NC(=S)NCCc1ccccc1	0.2	0.9	5.4	7.9	81.5*	-2.4
CC(C)(C)n1ncc2c(=O)n(CC(=O)NCc3ccc(F)cc3)cnc21	1.1	1.2	-17.8	-3.0	-9.9	3.9
COc1ccc(C(C(=O)NC2CCCC2)N(C(=O)c2ccoc2C)c2ccc(C)cc2)cc1 (configuration not stated)	0.5	0.3	73.0*	3.6	50.2*	17.7
C=CCn1c(Cc2c[nH]c3ccccc23)n[nH]c1=S	0.4	0.7	31.8	19.6	62.2*	-1.7
CCCN1CCN(C(=O)CCCn2c(C)c3cnn(-c4ccccc4)c(=O)c3c2C)CC1	0.7	1	0.1	30.8*	29.8	-2.9
O=C(O)C1CCCCC1C(=O)NC1CCCCC1 (configuration not stated)	1.2	1.2	-15.7	8.5	-19.7	-3.6
O=C(c1ccc([N+](=O)[O-])cc1)N(Cc1ccc(Br)cc1)N1C(=O)CCCC1=O	0.3	0.7	26.9	5.8	72.6*	3.9
COc1ccc(N2CCN(C(=O)c3ccncc3)CC2)cc1	0.2	0.6	38.9	2.7	78.9*	-3.8
CC1CCN(S(=O)(=O)c2ccc(C(=O)NCc3ccc4c(c3)OCO4)cc2)CC1	1.1	1	3.0	-2.0	-7.4	-3.0
COc1ccccc1OCCC(=O)OCC(=O)Nc1ncc(Cl)cc1Cl	0.1	1.4	-35.2	6.3	87.2*	-4.0
Brc1ccc2ncnc(Nc3cccc4ccccc34)c2c1	0.2	0.4	59.0*	24.6	80.1*	0.5
CN(C)S(=O)(=O)c1cccc(N=c2scc(-c3ccc4c(c3)NC(=O)CO4)n2CC2CCCO2)c1 (configuration not stated)	0.5	0.5	50.3*	21.6	45.8	-7.2
NC(=O)c1ccc(C(F)(F)F)n(Cc2cccc(Cl)c2)c1=O	0.4	0.7	25.1	60.7*	55.6*	5.3
O=C(CN(Cc1ccco1)C(=O)c1cccc(Cl)c1)Nc1c(Cl)cc(Cl)cc1Cl	0.5	0.4	62.4*	15.1	50.8*	-1.6
Cc1cccc(CC2CC(=O)N(c3ccccc3)C2=O)c1 (configuration not stated)	0.1	0.8	23.4	15.9	88.4*	-2.6
SMILES	CYP2C19 act	CYP2C9 act	CYP2C9 inhib	PostGolgi ctrl	CYP2C19 inh	PostGolgi yeast
CCN(C(=O)CSc1nc2nc(C)cc(C)n2n1)c1ccccc1	0.9	0.6	35.6	25.9	8.3	6.2
Cc1ccc(NCCC(=O)c2ccc(Br)cc2)cc1	0.2	0.8	16.3	2.0	78.7*	2.0
COc1ccc(-c2noc(CCC(=O)NCc3cccnc3)n2)cc1OC	0.8	0.5	53.6*	5.5	18.9	-3.0
COc1ccc(OC)c(C2c3c(oc4ccccc4c3=O)C(=O)N2CCCN(C)C)c1 (configuration not stated)	0.9	0.8	24.1	5.1	10.6	13.8
COc1ccc(-c2nnc3sc(C4CCCCC4)nn23)cc1OC	0.7	0.7	27.2	14.2	28.1	21.6
c1cc(N2CCCC2)ccc1C(c1nnnn1C1CCCCC1)N1CCOCC1 (configuration not stated)	0.6	0.6	43.6	5.2	39.8	-7.2
O=C(CSc1nc2ccc(S(=O)(=O)N3CCOCC3)cc2[nH]1)N1CCOCC1	0.8	0.9	6.5	12.0	15.6	-2.5
COc1ccc(CCn2c(C)cc(C(=O)CSc3nnnn3-c3ccccc3)c2C)cc1OC	0.6	2.1*	-114.6	18.0	42.0	0.5
CCOCCCNC(=O)C(NC(=O)C1CCC(=O)N1)c1ccc(C)cc1 (configuration not stated)	1.2	1.1	-10.8	-0.8	-23.8	3.1
CCOC(=O)/C=C1\SCC(=O)N1CC(=O)NC(C)C	0.8	1.1	-6.5	8.8	24.8	11.3
CCOc1ccc(N2C(=O)CS/C2=C(\C(Cl)=C(Cl)Cl)[N+](=O)[O-])cc1	0.6	0.5	54.8*	-2.7	38.5	1.3
O=C(NCCCN1CCOCC1)c1cc2ccccc2o1	0.8	0.9	7.2	2.4	24.9	14.2
CCN(CC)C(=O)C1CCCN(c2ccc([N+](=O)[O-])cc2/C=N/NC(=O)c2cccc([N+](=O)[O-])c2)C1 (configuration not stated)	0.6	0.6	44.6	11.8	38.3	-10.3
CC1=CC(C)=Nc2ccc(C)cc2N1	1.1	1.1	-11.3	6.6	-10.5	-7.3
COC(=O)CN1CCN(C(=O)c2ccc(F)cc2)c2ccccc2C1	0.5	1	1.2	6.9	53.3*	-0.3
CCc1ccc(NCCC(=O)c2ccc(Br)cc2)cc1	0.1	0.5	50.5*	-3.4	86.3*	-1.2
Fc1ccc(C(c2nnnn2C2CCCC2)N2CCN(Cc3ccncc3)CC2)cc1 (configuration not stated)	0.1	0.2	80.9*	4.2	91.4*	0.8
CCCC(=O)NC(=S)Nc1ccccc1OC	0.7	0.8	21.4	-1.7	25.4	3.0
Cc1[nH]n(-c2ccc([N+](=O)[O-])cc2)c(=O)c1C=NCCN1CCN(C(=O)c2cccc(F)c2)CC1	0.7	0.5	48.4	7.3	32.6	0.2
COC(=O)c1ccc(C(=O)OC)c(NC(=O)CS(=O)(=O)Cc2ccccc2)c1	0.6	0.5	45.4	2.8	38.6	3.3
Cc1cccc(-c2noc(CCC(=O)NCc3ccco3)n2)c1	0.8	0.7	33.9	-5.8	15.1	-2.1

High-throughput results: PubChem, several laboratories
